Screens (PubChem BioAssay)
MCL1-BIM inh = disrupts human MCL1 binding to BIM-BH3 peptide. Q07820. GST-MCL1 / FITC-Bim-BH3 fluorescence polarization. inhibition, % at 10.9 µM. hit rate 0.68% among 320,000;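 active = inhibition above the mean inhibition of all tested compounds plus 3 SD, set per campaign, cut at about 40% in these data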;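 also: 0% = DMSO wells and 100% = unlabeled Bim-BH3 peptide control; higher means more loss of mP so more displacement of Bim peptide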
Target sequence (Q07820 whole entry, looked up): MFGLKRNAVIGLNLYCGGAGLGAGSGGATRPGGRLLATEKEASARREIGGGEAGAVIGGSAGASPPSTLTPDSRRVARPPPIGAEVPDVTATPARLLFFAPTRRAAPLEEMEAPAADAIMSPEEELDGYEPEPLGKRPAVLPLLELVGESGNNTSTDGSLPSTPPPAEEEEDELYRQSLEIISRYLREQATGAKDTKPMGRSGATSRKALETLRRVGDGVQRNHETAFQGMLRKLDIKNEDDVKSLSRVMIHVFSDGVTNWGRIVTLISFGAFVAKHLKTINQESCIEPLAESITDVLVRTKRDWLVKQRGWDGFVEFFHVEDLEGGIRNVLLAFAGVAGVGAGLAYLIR
Mcl1 Bid PPI = Mcl-1/Bid interaction inhibition. Q07820. TR-FRET Mcl-1/Bid-Dy647 peptide binding, 1536-well. inhibition, % at 21.7 µM. hit rate 0.97% among 220,000. AID 1021;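 active = compounds that cut the binding signal by more than half at the single screening dose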;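 also: His-tagged Mcl-1 with europium anti-His antibody binding Bid BH3 peptide; 0% = Mcl-1 plus peptide wells and 100% = peptide-only wells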
BCLXL inh = blocks human Bcl-xL binding to Bim BH3 peptide; Q07817; GST-Bcl-xL / FITC-Bim BH3 peptide fluorescence polarization; inhibition, % at 10.9 µM; hit rate 0.7% among 320,000;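 active = inhibition above the mean of all tested compounds plus 3 SD, cutoff set per campaign, cut at about 30% in these data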;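 also: 0% = DMSO wells and 100% = unlabeled Bim-BH3 peptide competitor; inhibitors lower millipolarization by displacing the labeled peptide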
Target sequence (Q07817 whole entry, looked up): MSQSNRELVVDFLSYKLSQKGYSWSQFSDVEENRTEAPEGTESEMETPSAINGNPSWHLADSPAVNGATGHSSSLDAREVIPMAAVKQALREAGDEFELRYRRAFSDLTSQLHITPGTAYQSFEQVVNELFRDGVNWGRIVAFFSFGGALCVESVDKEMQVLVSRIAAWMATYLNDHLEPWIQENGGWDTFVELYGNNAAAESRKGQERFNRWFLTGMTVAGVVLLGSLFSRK
GLD-1 RNA inh = GLD-1-TGE RNA interaction inhibition (C. elegans); purified GLD-1 + fluorescein TGE RNA, fluorescence polarization; inhibition, % at 5.96 µM; hit rate 0.44% among 320,000;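 active = percent inhibition above a per-plate cutoff, the plate mean of test compounds plus 3 SD, cut at about 30% in these data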;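 also: 0% = DMSO wells with GLD-1 and probe and 100% = wells lacking GLD-1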
Mcl1-Noxa inh = disrupts binding of human Mcl-1 to Noxa peptide; hit rate 1.5% among 220,000; inhibition, % at 21.7 µM; TR-FRET Mcl-1/Noxa peptide binding, 2 h;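 active = compounds that cut the protein-peptide binding signal by more than 50% relative to plate controls in a single-dose test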;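 also: His-tagged Mcl-1 with rhodamine Noxa BH3 peptide and terbium anti-His antibody; 0% = Mcl-1 plus Noxa peptide wells and 100% = peptide-only wells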
Mcl-1 Bim block = inhibitors of Bim-Mcl-1 interaction, human | Bead-based flow cytometry, Bim peptide-Mcl-1 binding | hit rate 0.1% among 190,000 | Q07820 | inhibition, % at 10 µM; in the data active = inhibition above about 40%;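 also: 0% = no compound tracer wells and 100% = peptide blocker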
* = called active by the depositor. A selection: hits, their analogues and other compounds. The true share with any hit is near 2.3%.

Cc1cc(C)n2nc(C)c(Br)c2n1 was read as MCL1-BIM inh 6.9, Mcl1 Bid PPI -11.8, BCLXL inh -1.3, GLD-1 RNA inh 5.8, Mcl1-Noxa inh 2.6 and Mcl-1 Bim block 1.0.
`O=C(NCCOc1ccccc1Cl)c1cccc2c1C(=O)c1ccc(Cl)cc1S2(=O)=O` gave MCL1-BIM inh -23.4, BCLXL inh -3.0 and GLD-1 RNA inh 2.5.
Screening O=C(NCC(c1cccnc1)N1CCOCC1)c1cccc(Cl)c1 (stereo unspecified) returned MCL1-BIM inh 0.1, Mcl1 Bid PPI 56.5*, BCLXL inh -0.3, GLD-1 RNA inh 5.4, Mcl1-Noxa inh 9.8 and Mcl-1 Bim block -3.0.
`COc1cccc(NC(=O)c2ccncc2)c1` gave MCL1-BIM inh 7.3, Mcl1 Bid PPI -40.5, BCLXL inh 4.9, GLD-1 RNA inh -2.7, Mcl1-Noxa inh -12.1 and Mcl-1 Bim block 9.0.
For Cc1cc(C)nc(N/N=C/C2=C(N3CCOCC3)C(=C\c3ccc(Cl)cc3)/CC2)n1 the results were MCL1-BIM inh -5.2, Mcl1 Bid PPI -116.9, BCLXL inh -2.2, GLD-1 RNA inh 7.7, Mcl1-Noxa inh 36.0 and Mcl-1 Bim block -5.0.
Oc1ccccc1Nc1nc(NCc2ccco2)c2ccccc2n1 was read as MCL1-BIM inh -7.4, Mcl1 Bid PPI -47.3, BCLXL inh -3.6, GLD-1 RNA inh 5.0 and Mcl1-Noxa inh 60.2*.
CN(C)c1ccc(/C=c2\sc3nc(-c4ccccc4)nn3c2=O)cc1 was read as Mcl1 Bid PPI 73.1*, Mcl1-Noxa inh 78.8* and Mcl-1 Bim block -4.0.
For O=C(O)c1ccc(N/N=C/C2=C(N3CCOCC3)C(=C\c3ccccc3)/CC2)cc1 the results were MCL1-BIM inh -22.6, Mcl1 Bid PPI -80.5, BCLXL inh -24.1, GLD-1 RNA inh -2.3 and Mcl1-Noxa inh 75.3*.
For COc1ccccc1NS(=O)(=O)c1ccc(C)c(C(=O)NCC2(N(C)C)CCCCC2)c1 the results were MCL1-BIM inh 6.0, BCLXL inh 3.8 and GLD-1 RNA inh 1.0.
`CC(=O)c1cccc(N(CC(=O)NC2CCCCC2)C(=O)Cn2nnc(-c3ccccc3)n2)c1` gave MCL1-BIM inh 5.6, BCLXL inh 3.7 and GLD-1 RNA inh 5.3.
`CC(C)(O)[C@@H]1CC[C@@](C)(C2CC[C@]3(C)C2[C@H](O)CC2[C@@]4(C)CC[C@H](O)C(C)(C)C4[C@@H](O[C@H]4O[C@@H](CO)[C@H](O)[C@@H](O)[C@@H]4O[C@@H]4O[C@H](CO)[C@@H](O)[C@H](O)[C@H]4O)C[C@]23C)O1` (stereo in doubt) gave GLD-1 RNA inh -0.3.
Cn1cccc1Cc1nnc(SCC(=O)Nc2cccc(Cl)c2)n1-c1ccc(F)cc1 was read as MCL1-BIM inh 4.8, Mcl1 Bid PPI 65.1*, BCLXL inh 1.8, GLD-1 RNA inh 1.9, Mcl1-Noxa inh 3.5 and Mcl-1 Bim block -2.0.
CN(C)c1oc(-c2ccccc2Cl)nc1P(=O)(c1ccccc1)c1ccccc1 was read as MCL1-BIM inh 4.7, Mcl1 Bid PPI -11.6, BCLXL inh 6.0, GLD-1 RNA inh 2.4, Mcl1-Noxa inh 64.1* and Mcl-1 Bim block 0.0.
For CN(Cc1ccc(OC(F)F)cc1)C(=O)/C=C/c1ccc(S(=O)(=O)N2CCOCC2)cc1 the results were GLD-1 RNA inh 6.7.
For COc1ccccc1/C=C/C=N/NC(=O)c1cc(-c2ccco2)[nH]n1 the results were MCL1-BIM inh 22.8, Mcl1 Bid PPI -36.8, BCLXL inh 10.5, GLD-1 RNA inh -15.3 and Mcl1-Noxa inh 61.6*.
Cc1ccc(S(=O)(=O)N2CCN(C(=O)CSCc3ccc(C(C)C)cc3)CC2)cc1 was read as MCL1-BIM inh 5.8, BCLXL inh 4.7 and GLD-1 RNA inh 7.2.
O=C(NC1CCCCC1)C(c1ccc2ncccc2c1)N(Cc1ccccc1)C(=O)c1ccc2c(c1)OCCO2 (stereo unspecified) was read as MCL1-BIM inh 2.1, Mcl1 Bid PPI 85.9*, BCLXL inh -0.1, GLD-1 RNA inh 1.5, Mcl1-Noxa inh 61.4* and Mcl-1 Bim block 0.0.
Screening CC(=O)N1CCc2c(sc(NC(=O)C3CCCCC3)c2C(N)=O)C1 returned MCL1-BIM inh 15.0, BCLXL inh 13.4 and GLD-1 RNA inh 56.7*.
`COc1ccc(C(=O)N/N=C(\C)CC(=O)Nc2ccc3ccccc3c2)c(OC)c1` gave MCL1-BIM inh -0.7, BCLXL inh 2.9 and GLD-1 RNA inh -1.6.
Screening FC(F)(F)c1ccc(Cl)c(N/N=C/c2ccc(N3CCOCC3)s2)c1 returned MCL1-BIM inh -1.8, Mcl1 Bid PPI -22.0, BCLXL inh 6.1, GLD-1 RNA inh -6.8, Mcl1-Noxa inh 67.4* and Mcl-1 Bim block 2.0.
For Cc1c(Cc2ccccc2)sc(NC(=O)/C=C/c2cccc3ccccc23)c1C(N)=O the results were MCL1-BIM inh -5.2, Mcl1 Bid PPI -45.2, BCLXL inh 3.2, GLD-1 RNA inh 2.2, Mcl1-Noxa inh 58.7* and Mcl-1 Bim block -5.0.
`Cc1ccc2nsnc2c1NC(=O)c1ccc(-c2cc(Cl)ccc2Cl)o1` gave MCL1-BIM inh 1.7, Mcl1 Bid PPI 31.3, BCLXL inh 2.4, GLD-1 RNA inh 1.9, Mcl1-Noxa inh 50.8* and Mcl-1 Bim block 2.0.
For [O-]c1c[n+](-c2ccc(-[n+]3cc([O-])on3)cc2)no1 the results were MCL1-BIM inh 22.6, Mcl1 Bid PPI -29.6, BCLXL inh 10.5, GLD-1 RNA inh 8.2, Mcl1-Noxa inh 56.7* and Mcl-1 Bim block 3.0.
For O=C(N/N=C/c1c(O)n(Cc2ccccc2)c(=O)c2ccccc12)c1cccnc1 the results were MCL1-BIM inh -63.2, Mcl1 Bid PPI -52.3, BCLXL inh -28.1, GLD-1 RNA inh -20.1, Mcl1-Noxa inh -9.1 and Mcl-1 Bim block 0.0.
`CN(C)c1cc(NC(=O)CN2CCCC2)c2ccccc2n1` gave MCL1-BIM inh 4.2, Mcl1 Bid PPI 37.4, BCLXL inh 1.4, GLD-1 RNA inh -2.2 and Mcl1-Noxa inh 53.9*.
`COCCCn1c(SCC(=O)N2CCOCC2)nc2ccccc2c1=O` gave MCL1-BIM inh 4.7, BCLXL inh 2.4 and GLD-1 RNA inh -1.4.
`COc1ccc(C(=O)O/N=C(/c2cccs2)C(C)(C)C)cc1` gave MCL1-BIM inh 6.8, Mcl1 Bid PPI -6.2, BCLXL inh 5.8, GLD-1 RNA inh 137.7* and Mcl1-Noxa inh 0.4.
`COC(=O)c1ccc(NC(=O)c2ccc3c(c2)NC(=O)C2CCCN32)cc1` (stereo unspecified) gave MCL1-BIM inh -11.3, BCLXL inh -0.7 and GLD-1 RNA inh -3.6.
`O=C(CCCc1nc(-c2ccccc2)no1)NC1CCCCC1` gave MCL1-BIM inh 3.0, BCLXL inh 3.6 and GLD-1 RNA inh 1.4.
`O=c1c2oc3nc4c(cc3c2ncn1CCCc1ccccc1)CCCC4` gave MCL1-BIM inh 7.5, Mcl1 Bid PPI -6.7, BCLXL inh 4.6, GLD-1 RNA inh -0.8 and Mcl1-Noxa inh 6.3.
`CNc1cnn(-c2ccccc2)c(=O)c1Cl` gave MCL1-BIM inh 7.4, Mcl1 Bid PPI -11.9, BCLXL inh 7.6, GLD-1 RNA inh 1.6, Mcl1-Noxa inh 9.6 and Mcl-1 Bim block -2.0.
